From PMC5540273 (PLoS ONE, 2017)

What follows are compounds tested on ITK. Conditions: concentration: 1 μM, replicates: in singlicate; n = 1.
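Further: KINOMEscan kinase panel screen.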

| Compound | %Inh |
| --- | --- |
| COc1ccc(-c2cc3c(C)nc(N)nc3n([C@H]3CC[C@H](O)CC3)c2=O)cn1 | 0% |
| CCC(=O)c1c(-c2ccccc2)c2cc(Cl)ccc2c(=O)n1Cc1ccc(C(=O)O)cc1 | 12% |
| O=C(NCc1cccs1)c1cc(C(=O)c2c(Cl)cccc2Cl)c[nH]1 [GW823670] | 1% |
| COc1cccc(C2=C(N(C)c3ccccc3)C(=O)NC2=O)c1 [SB-334865] | 16% |
| CC(C)(C)c1ccc(C(=O)Nc2cn3cc(-c4ccccc4)ccc3n2)cc1 | 12% |
| CCC(=O)c1c(-c2ccccc2)c2cc(Cl)ccc2c(=O)n1Cc1cc(S(C)(=O)=O)n(CC(F)F)n1 | 0% |
| CCC(=O)c1c(-c2ccccc2)c2cc(Cl)ccc2c(=O)n1Cc1cc(S(C)(=O)=O)n(CCC(C)(C)O)n1 | 5% |
| COc1cc2nccc(Nc3ccc(OCc4ccc(NC(C)=O)cc4)cc3)c2cc1OC.Cl [GW440135] | 5% |
| COc1cc2nccc(Nc3cccc(Oc4ccccc4)c3)c2cc1OC.Cl [GW284543] | 13% |
| Cl.c1ccc(Cn2cnc3cc(Nc4ncnc5ccccc45)ccc32)cc1 [GW272142] | 7% |
| O=C(NCCNc1ccnc(Nc2ccc(F)cc2)n1)Nc1ccc2c(c1)OCO2 [GSK1379882] | 9% |
| Nc1ncnc2c1ncn2-c1ccc(Cl)cc1 [AH2635] | 0% |
| COc1cc(Nc2nccc(N3CCC(NC(=O)C(C)c4ccc(Cl)cc4)C3)n2)cc(OC)c1OC (stereo not drawn) [GSK1379757] | 11% |
| Cc1c(Cn2c(C)nn3c(=O)cc(N4CCO[C@H](C)C4)nc23)cccc1C(F)(F)F [GSK2373690] | 26% |
| CCc1nc(-c2cccc(C)c2)c(-c2ccncc2)s1 | 4% |
| Cc1nnc(-c2ccc(C)c(-c3ccc(C(=O)O)cc3)c2)o1 [GW608005] | 4% |
| CCC(=O)c1c(-c2ccccc2)c2cc(Cl)ccc2c(=O)n1Cc1cc(C(=O)NC2CC2)n(C)n1 | 0% |
| Nc1nc(-c2ccccc2F)c(-c2ccnc3ccccc23)s1 [GW560459] | 3% |

| Compound | %Inh |
| --- | --- |
| Cc1nnc(-c2ccc3ncn(-c4ccc(S(C)=O)cc4)c3c2)o1 (stereo not drawn) | 15% |
| CCS(=O)(=O)c1ccc(OC)c(Nc2ncc(-c3ccc(F)cc3)o2)c1.Cl [GW591947] | 0% |
| CCS(=O)c1ccc(-c2coc3ccc(-c4nnc(C)o4)cc23)cc1 (stereo not drawn) | 0% |
| Nc1n[nH]c2nnc(-c3ccccc3)c(-c3ccccc3)c12 [GW554060] | 12% |
| O=C(Nc1n[nH]c2nc(-c3ccccc3)c(Cl)cc12)C1CC1 [SB-734909] | 0% |
| COC(=O)c1c(-c2ccccc2)c2cc(Br)ccc2c(=O)n1Cc1ccc(S(C)(=O)=O)cc1 | 30% |
| Cc1ccc(Oc2ccc(Nc3ncnc4cc[nH]c34)cc2C)cn1 | 0% |
| O=C(Nc1n[nH]c2nc(-c3ccccc3)c(Br)cc12)C1CC1 [SB-708998] | 1% |
| CN(C)c1cc(-c2ccc3c(N)n[nH]c3c2)nc(N)n1 [GSK2219329] | 6% |
| COc1ccc(-n2cnc3c(N)ncnc32)cc1 [SKF-97236] | 7% |
| CCCC(=O)Nc1n[nH]c2ncc(-c3cccc4ccccc34)cc12 [SB-642057] | 15% |
| FC(F)(F)c1ccc(-c2ncn(CCCN3CCOCC3)c2-c2ccncc2)cc1 [SB-217780] | 9% |
| Cn1c(=O)c(F)c(Nc2ccc(I)cc2F)c2c(=O)n(OC[C@H](O)CO)cnc21 | 3% |
| COc1ccc(Nc2nccc(N3CCC(NS(=O)(=O)c4ccc(NC(C)=O)cc4)C3)n2)cc1 (stereo not drawn) [GSK1379729] | 19% |
| Cl.NS(=O)(=O)c1cccc(Nc2cc(-c3ccc(F)cc3)n[nH]2)c1 [GW824645] | 0% |
| OCCCNc1nccc(-c2c(-c3cccc(C(F)(F)F)c3)nn3cc(C(F)(F)F)ccc23)n1 [GW630813] | 0% |
| CCc1ccc(-c2ccc3c(c2)-c2nn(C)cc2S(=O)(=O)N3C)cc1 | 0% |
| COc1ccc(-c2coc3ccc(-c4nnc(SCc5cccc(C#N)c5)o4)cc23)cc1 | 0% |

Each compound was assayed on JAK1(JH1domain-catalytic). Conditions: concentration: 1 μM, replicates: in singlicate; n = 1.

| Compound | %Inh |
| --- | --- |
| COc1ccc(-c2cc3c(C)nc(N)nc3n([C@H]3CC[C@H](O)CC3)c2=O)cn1 | 0% |
| CCC(=O)c1c(-c2ccccc2)c2cc(Cl)ccc2c(=O)n1Cc1ccc(C(=O)O)cc1 | 9% |
| O=C(NCc1cccs1)c1cc(C(=O)c2c(Cl)cccc2Cl)c[nH]1 [GW823670] | 1% |
| COc1cccc(C2=C(N(C)c3ccccc3)C(=O)NC2=O)c1 [SB-334865] | 13% |
| CC(C)(C)c1ccc(C(=O)Nc2cn3cc(-c4ccccc4)ccc3n2)cc1 | 12% |
| CCC(=O)c1c(-c2ccccc2)c2cc(Cl)ccc2c(=O)n1Cc1cc(S(C)(=O)=O)n(CC(F)F)n1 | 2% |
| CCC(=O)c1c(-c2ccccc2)c2cc(Cl)ccc2c(=O)n1Cc1cc(S(C)(=O)=O)n(CCC(C)(C)O)n1 | 3% |
| COc1cc2nccc(Nc3ccc(OCc4ccc(NC(C)=O)cc4)cc3)c2cc1OC.Cl [GW440135] | 20% |
| COc1cc2nccc(Nc3cccc(Oc4ccccc4)c3)c2cc1OC.Cl [GW284543] | 0% |
| Cl.c1ccc(Cn2cnc3cc(Nc4ncnc5ccccc45)ccc32)cc1 [GW272142] | 4% |
| O=C(NCCNc1ccnc(Nc2ccc(F)cc2)n1)Nc1ccc2c(c1)OCO2 [GSK1379882] | 12% |
| Nc1ncnc2c1ncn2-c1ccc(Cl)cc1 [AH2635] | 2% |
| COc1cc(Nc2nccc(N3CCC(NC(=O)C(C)c4ccc(Cl)cc4)C3)n2)cc(OC)c1OC (stereo not drawn) [GSK1379757] | 20% |
| Cc1c(Cn2c(C)nn3c(=O)cc(N4CCO[C@H](C)C4)nc23)cccc1C(F)(F)F [GSK2373690] | 21% |
| CCc1nc(-c2cccc(C)c2)c(-c2ccncc2)s1 | 0% |
| Cc1nnc(-c2ccc(C)c(-c3ccc(C(=O)O)cc3)c2)o1 [GW608005] | 3% |
| CCC(=O)c1c(-c2ccccc2)c2cc(Cl)ccc2c(=O)n1Cc1cc(C(=O)NC2CC2)n(C)n1 | 10% |
| Nc1nc(-c2ccccc2F)c(-c2ccnc3ccccc23)s1 [GW560459] | 18% |

| Compound | %Inh |
| --- | --- |
| Cc1nnc(-c2ccc3ncn(-c4ccc(S(C)=O)cc4)c3c2)o1 (stereo not drawn) | 33% |
| CCS(=O)(=O)c1ccc(OC)c(Nc2ncc(-c3ccc(F)cc3)o2)c1.Cl [GW591947] | 11% |
| CCS(=O)c1ccc(-c2coc3ccc(-c4nnc(C)o4)cc23)cc1 (stereo not drawn) | 1% |
| Nc1n[nH]c2nnc(-c3ccccc3)c(-c3ccccc3)c12 [GW554060] | 21% |
| O=C(Nc1n[nH]c2nc(-c3ccccc3)c(Cl)cc12)C1CC1 [SB-734909] | 14% |
| COC(=O)c1c(-c2ccccc2)c2cc(Br)ccc2c(=O)n1Cc1ccc(S(C)(=O)=O)cc1 | 19% |
| Cc1ccc(Oc2ccc(Nc3ncnc4cc[nH]c34)cc2C)cn1 | 0% |
| O=C(Nc1n[nH]c2nc(-c3ccccc3)c(Br)cc12)C1CC1 [SB-708998] | 0% |
| CN(C)c1cc(-c2ccc3c(N)n[nH]c3c2)nc(N)n1 [GSK2219329] | 6% |
| COc1ccc(-n2cnc3c(N)ncnc32)cc1 [SKF-97236] | 5% |
| CCCC(=O)Nc1n[nH]c2ncc(-c3cccc4ccccc34)cc12 [SB-642057] | 9% |
| FC(F)(F)c1ccc(-c2ncn(CCCN3CCOCC3)c2-c2ccncc2)cc1 [SB-217780] | 0% |
| Cn1c(=O)c(F)c(Nc2ccc(I)cc2F)c2c(=O)n(OC[C@H](O)CO)cnc21 | 2% |
| COc1ccc(Nc2nccc(N3CCC(NS(=O)(=O)c4ccc(NC(C)=O)cc4)C3)n2)cc1 (stereo not drawn) [GSK1379729] | 66% |
| Cl.NS(=O)(=O)c1cccc(Nc2cc(-c3ccc(F)cc3)n[nH]2)c1 [GW824645] | 0% |
| OCCCNc1nccc(-c2c(-c3cccc(C(F)(F)F)c3)nn3cc(C(F)(F)F)ccc23)n1 [GW630813] | 14% |
| CCc1ccc(-c2ccc3c(c2)-c2nn(C)cc2S(=O)(=O)N3C)cc1 | 0% |
| COc1ccc(-c2coc3ccc(-c4nnc(SCc5cccc(C#N)c5)o4)cc23)cc1 | 22% |
